We go through 13 compounds from PubChem BioAssay (NCI).

Some test systems named below: DU-145 prostate; K-562 leukemia; MALME-3M melanoma; MDA-MB-231 breast; RXF 393 renal; SF-268 CNS; SF-295 CNS; SF-539 CNS; UACC-257 melanoma; M14 melanoma.
What all share (test): NCI-60 one-dose screen, 48 h (100 = growth as untreated, 0 = no growth, -100 = all killed)
Common to all, as to details: 10 µM unless noted

This is part of a sample that, as a whole, favours compounds with a hit. Of some 83,000 tested, about 20% had one in any assay.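 Single-dose data. Exposure time 48 hours. Values below 10 considered active.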 Values without a mark were called inactive. Activity calls are given as the source filed them.

With `CCc1nc2c(=O)[nH]cnc2o1`, the growth in the experiment with DU-145 prostate is 112%; in the experiment with K-562 leukemia, 104%; in the experiment with MALME-3M melanoma, 83.1%; in the experiment with MDA-MB-231 breast it was 117%; with RXF 393 renal it was 102%; with SF-268 CNS it was 103%. The growth was 110% with SF-295 CNS, 94.8% with SF-539 CNS, 107% in the experiment on UACC-257 melanoma and 103% in the experiment on M14 melanoma.

As for `O=C1Nc2ccc(I)cc2C1=O`, the growth was 106% in the experiment with DU-145 prostate; 107% with K-562 leukemia; 110% with MALME-3M melanoma; 93.5% with MDA-MB-231 breast; 91.4% in the experiment on RXF 393 renal; 110% with SF-268 CNS. In addition, the growth with SF-295 CNS is 99.1%; in the experiment with SF-539 CNS, 100%; with UACC-257 melanoma it was -28.4% (active); in the experiment with M14 melanoma, 95.9%.

As for `CS(=O)(=O)c1cccc(-c2c(-c3cccc(OS(N)(=O)=O)c3)nc3sccn23)c1`, the growth in the experiment on DU-145 prostate was 113%; with K-562 leukemia it was 100%; with MALME-3M melanoma, 102%; in the experiment with MDA-MB-231 breast, 93%; in the experiment on RXF 393 renal it was 107%; with SF-268 CNS, 101%. In addition, the growth was 98.3% in the experiment on SF-295 CNS, 93.5% with SF-539 CNS, 106% in the experiment with UACC-257 melanoma and 105% in the experiment with M14 melanoma.

Turning to `COc1cc(-c2csc(NC(=O)c3cc(-n4cnc(C)c4)cc(C(F)(F)F)c3)n2)cc(OC)c1OC`, the growth in the experiment with DU-145 prostate is 56.4%; in the experiment on K-562 leukemia, 26.8%; in the experiment with MALME-3M melanoma, 67.7%; with MDA-MB-231 breast, 61.3%; with RXF 393 renal it was 66.7%; in the experiment on SF-268 CNS it was 68.6%. The growth was 57.9% in the experiment on SF-295 CNS, 90.9% with SF-539 CNS, 81.9% in the experiment with UACC-257 melanoma and 66.7% in the experiment with M14 melanoma.

Take `O=C(CCCCCCN1CC(=O)N2[C@H](c3cc(Br)cs3)c3[nH]c4ccccc4c3C[C@H]2C1=O)NO`: the growth is 29.1% in the experiment on DU-145 prostate; 10.2% in the experiment with K-562 leukemia; 18.6% with MALME-3M melanoma; 44% in the experiment with MDA-MB-231 breast; 18.7% with RXF 393 renal; 66.8% in the experiment with SF-268 CNS. Further, the growth is 45.8% in the experiment with SF-295 CNS, 43.3% in the experiment on SF-539 CNS, 27.7% in the experiment on UACC-257 melanoma and 37.2% in the experiment with M14 melanoma.

For the compound `C/C(=N\NC(=O)c1ccccc1O)c1cccc(/C(C)=N/NC(=O)c2ccccc2O)n1`, the growth with DU-145 prostate was 55.8%; in the experiment with K-562 leukemia, 57.2%; with MALME-3M melanoma it was 20.9%; with MDA-MB-231 breast it was 52.7%; with RXF 393 renal, 93.7%; with SF-268 CNS, 31.8%. For the same compound, the growth in the experiment with SF-295 CNS was 7.95% (active); in the experiment on SF-539 CNS it was -24.4% (active); in the experiment on UACC-257 melanoma it was 87.6%; with M14 melanoma, 48.6%.

With `Cc1cc2c(O)c(-c3cccc(Cl)c3)c3sc(=O)oc3c2cc1C`, the growth in the experiment with DU-145 prostate was 48.1%; with K-562 leukemia, 17.2%; in the experiment with MALME-3M melanoma it was 58.4%; in the experiment on MDA-MB-231 breast, 53.9%; in the experiment on RXF 393 renal it was 63.5%; in the experiment on SF-268 CNS, 48.7%. Moreover, the growth with SF-295 CNS is 66%; with SF-539 CNS it was 54.3%; in the experiment on UACC-257 melanoma, 39.6%; in the experiment on M14 melanoma, 51.9%.

`COc1cc(OC)c2sc(-c3ccc(-n4cncc4-c4ccc(OC)c(OC)c4)cc3)nc2c1`: the growth with DU-145 prostate is -4.76% (active); in the experiment on K-562 leukemia, 65.5%; in the experiment on MALME-3M melanoma it was 73.1%; in the experiment on MDA-MB-231 breast it was 68%; in the experiment on RXF 393 renal, 12.1%; with SF-268 CNS it was 60.5%. For the same compound, the growth is 48.8% with SF-295 CNS, 66.5% in the experiment with SF-539 CNS, 71.5% in the experiment with UACC-257 melanoma and 67.6% in the experiment on M14 melanoma.

Regarding `C[C@H](NC(=O)[C@@H](C)N)[C@H](Oc1ccc2c(cnn2-c2ccc(F)cc2)c1)c1ccc2c(c1)OCCO2`, the growth was 55.4% with DU-145 prostate; -3.32% (active) in the experiment with K-562 leukemia; -24.7% (active) in the experiment with MALME-3M melanoma; 42.5% in the experiment on MDA-MB-231 breast; 62% with RXF 393 renal; 42.5% in the experiment on SF-268 CNS. In addition, the growth in the experiment with SF-295 CNS is 77%; in the experiment on SF-539 CNS it was 74%; in the experiment with UACC-257 melanoma, 63.9%; in the experiment on M14 melanoma it was -69.6% (active).

In the case of `Oc1c(Cl)cc(Cl)c2ccc(Cn3cc(-c4cc(C(F)(F)F)cc(C(F)(F)F)c4)nn3)nc12`, the growth in the experiment with DU-145 prostate was 21.9%; in the experiment with K-562 leukemia it was 6.87% (active); in the experiment with MALME-3M melanoma it was -13.2% (active); in the experiment with MDA-MB-231 breast, 87%; with RXF 393 renal, -12.8% (active); in the experiment on SF-268 CNS, 77.2%. Besides, the growth in the experiment with SF-295 CNS is 106%; in the experiment with SF-539 CNS, 43.3%; in the experiment with UACC-257 melanoma, 49.9%; with M14 melanoma, 47.8%.

With `COc1ccc2c(c1)[n+]([O-])c(C(=O)/C=C/C=C(\Cl)c1cc(OC)c(OC)c(OC)c1)c(C)[n+]2[O-]`, the growth was 96.7% in the experiment on DU-145 prostate; 110% in the experiment with K-562 leukemia; 61.5% in the experiment with MALME-3M melanoma; 74.9% in the experiment on MDA-MB-231 breast; 47.8% in the experiment on RXF 393 renal; 47.1% with SF-268 CNS. The growth was 21.3% with SF-295 CNS, 66.8% with SF-539 CNS, 108% in the experiment with UACC-257 melanoma and 102% in the experiment on M14 melanoma.

Consider `COc1ccc(NC(=O)c2sc3nc(C)c(C(=O)/C=C/c4cccc(OC)c4)cc3c2N)cc1`, for which the growth was 21.9% in the experiment with DU-145 prostate; 12.7% in the experiment with K-562 leukemia; 94.1% in the experiment with MALME-3M melanoma; 53.2% with MDA-MB-231 breast; -11.4% (active) with RXF 393 renal; 34.4% in the experiment with SF-268 CNS. For the same compound, the growth with SF-295 CNS is 26.9%; in the experiment with SF-539 CNS, 71.2%; with UACC-257 melanoma, 87.9%; with M14 melanoma, 70.3%.

`C/C(Nc1ccc(Cl)c(Cl)c1)=C1\CCOC1=O`: the growth with DU-145 prostate was 106%; in the experiment on K-562 leukemia, 86.8%; with MALME-3M melanoma, 109%; with MDA-MB-231 breast, 95%; with RXF 393 renal, 92.2%; in the experiment on SF-268 CNS, 106%. Further, the growth in the experiment with SF-295 CNS was 86.7%; with SF-539 CNS it was 98.5%; in the experiment with UACC-257 melanoma, 98.3%; with M14 melanoma, 81.3%.
